# Laboratory results: PubChem BioAssay AID686970 (National Center for Advancing Translational Sciences (NCATS), 2013)
# In all, about 360,000 compounds went through this assay and about 6,000 (1.7%) were called active. Inconclusive results (about 8%) are left out. For the sample, actives were picked, then their nearest neighbours and some compounds at random. Unmarked numbers belong to inactive results. Calls come from the whole dose curve; as a rule, active = well fitted cell-killing curve with a large enough effect; inconclusive = small, poorly fitted or top-dose-only effect, or effect the other way; inactive = flat fitted curve, though single readings scatter.
# Assay: qHTS for induction of synthetic lethality in tumor cells producing 2HG: qHTS for the HT-1080-NT fibrosarcoma cell line; note: nearly all actives have a fitted effect of over 55% in size
# Conditions: HT-1080-NT fibrosarcoma viability, CellTiter-Glo ATP luminescence, 48 h; series mostly up to 46.1 µM; activity, negative = less viability: at the top concentration
# From the text: Unbiased genomic sequencing for 22 glioma genomes found recurrent mutation of IDH1 on chromosome 2q33, a gene encoding the cytosolic isoform of IDH1 associated with the tricarboxylic acid cycle (TCA) that catalyzes the oxidative decarboxylation of isocitrate, yielding alpha-ketoglutarate and CO2 via NADP+ to NADPH conversion. Subsequent studies confirmed the recurrent IDH mutations in up to 70% of secondary gliomas and in 10% of AML cases. In addition, the somatic mutation of cancer-associated IDH1 is a point mutation resulting in various amino-acid substituents at Arginine132 (IDH1 R132), a key residue found in the enzyme's active site that when mutated, results in the loss-of-function in metabolizing isocitrate but confers a gain-of-function to produce the oncometabolite 2-hydroxyglutarate (2HG). This in effect defines IDH1 as an oncogene and provides an extraordinary opportunity to discover chemical probes against mutant IDH1 that may translate into much needed new therapies for glioma and AML patients.
# This assay aims to perform a synthetic lethal screen for chemical probes specific for 2HG-producing tumor cells using matched paired cell lines (1) HT-1080-NT fibrosarcoma cell line that overproduces 2HG and (2) HT-1080-IDH1KD cell line which has IDH1 expression knocked-down. Desirable compounds are toxic to the NT fibrosarcoma cells but not to the IDH1KD cell line. The data in this AID corresponds to the results of the qHTS against the HT-1080-NT fibrosarcoma cell line.
# [1] Dang L, Jin S, Su SM. IDH mutations in glioma and acute myeloid leukemia. Trends of Mol Med. 2010; 16(9): 387-97.
# [2] Dang L et al. Cancer-associated IDH1 mutations produce 2-hydroxyglutarate. Nature. 2010; 465(7300):966.
# NIH Molecular Libraries Probe Production Centers Network [MLPCN]
# NIH Chemical Genomics Center [NCGC]
# Assay Submitter (PI): Lenny Dang Ph.D., Agios Pharmaceuticals
# Suspensions of trypsinized HT-1080-NT cells were dispensed into white, tissue culture-treated, solid 1536-well plates at 5uL/well (750 cells/well final concentration) in RPMI medium supplemented with 5% FBS. Plates were incubated at 37 degrees C for 2 hours, after which 23 nL of compounds or DMSO were delivered to each well using a pin tool. Plates were then incubated at 37 degrees C for an additional 48 hours. CellTiter-Glo viability reagent (Promega) was dispensed into wells (2.5uL/well) and incubated at room temperature for 10 minutes. The plates were measured on a PerkinElmer ViewLux plate reader for luminescent signal (clear filter, 1 sec exp). DMSO-treated control wells and media-only (no cells) control wells were used to normalize %Activity of identified toxic compounds; DMSO-treated wells corresponded to 0%Activity (100% viability), while media-only controls were used to normalize 100%Activity (0% viability).
# Concentration-response curves were fitted to the signals arising from the resulting luminescence. The concentration-effect curves were then classified based on curve quality (r2), response magnitude and degree of measured activity, and compounds were subsequently categorized based on their curve class.
# Potency is the fitted concentration of half-maximal effect.
Structure (SMILES),"activity, negative = less viability",Potency
O=C(Nc1ccc(Cl)cc1)C1Cc2c(-c3ccc4c(c3)OCO4)ccnc2O1 (configuration not stated),-26.5%,–
CCNC(=O)C1(C)CCCN1C(=O)c1ccc(N(C)C)cc1 (configuration not stated),14.3%,–
COc1cc(C#Cc2ccc3cc(CCCO)oc(=O)c3c2)cc(OC)c1,–,4.61 µM (active)
COc1cccc(-c2nc3nc(C)cc(C)n3c2NC2CCCCC2)c1,4.57%,–
N#Cc1c(NC(=O)CCCl)sc2c1CCCCC2,–,23.1 µM (active)
COc1ccc(CCNC(=O)NS(=O)(=O)c2ccc(C)cc2)cc1OC,17.1%,–
CCc1ccc(C2C(C#N)=C(N)Oc3n[nH]c(CC(=O)OC)c32)cc1 (configuration not stated),10.5%,–
CCS(=O)(=O)N1CCCC(C(=O)NCc2ccc(C)cc2)C1 (configuration not stated),9.86%,–
NCCCCC(C(=O)O)N(C(=O)OCc1ccccc1)C(=O)OCc1ccccc1 (configuration not stated),5.55%,–
Cc1cc(C)cc(NS(=O)(=O)c2ccc(Oc3ncc(C(F)(F)F)cc3Cl)cc2)c1,–,23.1 µM (active)
CC1(C(=O)NS(=O)(=O)c2cccc(F)c2)CCN1C(=O)Cc1ccc(Cl)cc1Cl (configuration not stated),8.06%,–
CC1CCC2(CC1)NC(=O)N(CC(=O)NCc1ccco1)C2=O (configuration not stated),-3.13%,–
Cc1ccc(C)c(S(=O)(=O)N2CCN(c3ncnc4sccc34)CC2)c1,–,5.8 µM (active)
Cc1nc2c(OCc3ccc(Cl)cc3)cccn2c1N(C)Cc1cccs1,–,16.4 µM (active)
CCOC(=O)C(=Cc1ccccc1)C(=O)c1ccccc1,-9.52%,–
CC(=O)OC[C@@H]1CN(Cc2ccccc2)C[C@H](n2cnc3c(NCc4ccco4)ncnc32)O1,1.85%,–
Cc1cccc(-n2ncc3c(=O)[nH]c(SCC(=O)Nc4cc(C)on4)nc32)c1,9.3%,–
CCCOc1ccc(C(=O)C(CCC(CNCC)C(=O)c2ccc(OCCC)cc2)CNCC)cc1 (configuration not stated),–,16.4 µM (active)
CC1=C(C(=O)N2CCOCC2)CC(CC(=O)NCc2cccc3ccccc23)C(=O)N1CCC1=CCCCC1 (configuration not stated),2.57%,–
CC(C)(C)CC(=O)Nc1nc(C(N)Cc2ccc(C(F)(F)F)cc2)cs1 (configuration not stated),–,16.4 µM (active)
C=CCOc1cccc(C2C(C(=O)c3ccc(C)o3)=C(O)C(=O)N2CCN2CCOCC2)c1 (configuration not stated),-5.15%,–
O=C(NCc1ccc(F)cc1F)[C@@H]1CCCN1C(=O)[C@@H]1CCCN1C(=O)c1cccc(Cl)c1,10.8%,–
COc1cccc(CNC(=O)CN2C(=O)NC(Cc3ccccc3)(c3ccccc3)C2=O)c1 (configuration not stated),4.29%,–
CCCCC[C@H](C)N1C[C@@H](COCc2ccccc2)Oc2cc(N3CCC[C@@H]3CO)ccc2S1(=O)=O,2.67%,–
CCOC(=O)N1CCN(C(c2ccnc3ccccc23)c2nnnn2-c2c(C)cccc2C)CC1 (configuration not stated),-2.12%,–

Structure (SMILES),"activity, negative = less viability",Potency
COc1ccc(CC(NC(C)=O)C(=O)NC2CCN(C(=O)C3CC3)CC2)cc1OC (configuration not stated),21%,–
CCC(C(=O)OCC(=O)Nc1c(Cl)cc(Cl)cc1Cl)c1ccccc1 (configuration not stated),-5.96%,–
COc1cccc2sc(N(CCCN(C)C)C(=O)C(c3ccccc3)c3ccccc3)nc12,–,20.6 µM (active)
CN1C[C@@H](CO)O[C@@H](n2cnc3c(N4CCN(CCO)CC4)ncnc32)C1,15.9%,–
CCOC1=C2[C@H]([C@H]3C(=O)N(c4ccccc4)C(=O)[C@H]3C1)[C@@H](c1ccccc1)N(S(=O)(=O)c1ccc(C)cc1)[C@H]2c1ccccc1,24.4%,–
COc1ccc(/C=N/Nc2ccccc2C(=O)O)cc1,-4.06%,–
O=C(NC(=O)c1ccccc1)Nc1ccccc1O,-9.01%,–
CCOc1cc(-c2cc(-c3ccc(NC(C)=O)cc3)nc(N)c2C#N)ccc1O,-16.4%,–
CN1CCN(CCCNC(=O)c2ccc(/C=C3\Oc4ccccc4N(Cc4ccc(Cl)cc4)C3=O)cc2)CC1,-9.12%,–
CCc1nc2c(OCC(=O)C(C)(C)C)cccn2c1N(C)C(=O)c1ccccc1F,-6.46%,–
CCOc1ccc2[nH]c(=O)c(CN(Cc3nnnn3Cc3ccccc3)CC3CCCO3)cc2c1 (configuration not stated),–,6.31 µM (active)
CN(Cc1c(F)cccc1Cl)C(=O)COC(=O)Cn1cnc2ccccc2c1=O,1.04%,–
CN(C)c1cccc(NC(=O)c2ccc(-c3ccc(F)c(F)c3)c3ccoc23)c1,7.38%,–
CC(C)c1ccc(CC(=O)N2CCC2(C)C(=O)NS(=O)(=O)c2ccc(C(C)(C)C)cc2)cc1 (configuration not stated),2.38%,–
COc1cccc(CNc2nc(NCc3ccccc3OC)nc3ccsc23)c1,–,23.1 µM (active)
CCCCNC(=O)C[C@@H]1C[C@@]2(C(=O)OCC)CCC=C2N(Cc2ccco2)C1=O,2.86%,–
CCC(C(=O)NCc1ccccc1)n1c(Cc2cc(F)cc(F)c2)nc2ccccc21 (configuration not stated),19.4%,–
O=C(COC(=O)c1ccccc1C(=O)N1CCN(c2ccccc2)CC1)NCc1ccccc1,11.1%,–
CCCOc1ccc(C(=O)CCC(=O)OC(C)C(=O)Nc2ccc(NC(C)=O)cc2)cc1 (configuration not stated),4%,–
CC(C)c1nccn1S(=O)(=O)c1cc([N+](=O)[O-])ccc1Cl,10.8%,–
COc1ccc(C(=O)C2CCCN(Cc3cccn3-c3ccccn3)C2)c(C)c1 (configuration not stated),–,8.2 µM (active)
O=C(Nc1ccc(F)cc1)C(CCc1ccccc1)N1CCN(CC(=O)N2CCCC2)CC1 (configuration not stated),0.926%,–
O=C(N/N=C/c1ccccc1O)C1CCCC1,-15.5%,–
CCOC(=O)c1cc2cc(OC)ccc2n1C1CCN(C)CC1,-25.5%,–
O=C(COc1ccc(S(=O)(=O)Nc2cccc(C(F)(F)F)c2)cc1)N1CCOCC1,-3.05%,–

Structure (SMILES),"activity, negative = less viability",Potency
O=C(Nc1nnc(S(=O)(=O)N2CCCCCC2)s1)c1cccc(Br)c1,–,23.1 µM (active)
CCOC(=O)[C@]12CCC=C1N(CCC1=CCCCC1)C(=O)[C@H](CC(=O)NCc1ccc(C)o1)C2,9.86%,–
Nc1nc2c(Br)ccc(Br)c2cc1C(=O)NCCc1ccccc1,0.0286%,–
CC[C@@H]1CC2=C(C(=O)OC(C)(C)O2)[C@@H](CC)O1,20.4%,–
O=C(NCc1ccccc1)C1c2ccccc2OCC(=O)N1C1CC1 (configuration not stated),20.8%,–
COc1cccc(/C=N/Nc2ccc(S(=O)(=O)Nc3ccccc3C(=O)O)cc2[N+](=O)[O-])c1O,-0.335%,–
COc1ccc(NS(=O)(=O)c2ccc(C(=O)Nc3c(C)n(C)n(-c4ccccc4)c3=O)cc2)cc1,-12%,–
COC(=O)Cn1cc(/C=C/[N+](=O)[O-])c2ccccc21,–,18.4 µM (active)
COCCNC(=O)c1cc2c(Br)ccc(Br)c2nc1N,-6.43%,–
CN(Cc1ccccc1)CC(O)COc1ccc(CNCc2cc3ccccc3s2)cc1 (configuration not stated),–,20.6 µM (active)
Cn1c(=O)c([N+](=O)[O-])c(Oc2ccccc2)c2ccccc21,–,18.4 µM (active)
CC(C)c1cc(C(=O)NC2CCCCCC2)c2ccccc2n1,-7.58%,–
CCCCOc1ccc(NC(=O)CSCC(=O)OCC)cc1,-0.0183%,–
CC(=O)c1cccc(-c2cnc3c(NC=O)cc(-c4cccc(C(=O)N(C)C)c4)cn23)c1,-31.5%,–
COc1ccc(-c2c(C)cc3oc(=O)cc(-c4ccccc4)c3c2C)cc1F,10.6%,–
CC1(C(=O)Nc2cccc3c2CCCC3)CCN1C(=O)CCc1ccc(Cl)cc1Cl (configuration not stated),-25.8%,–
COc1ccc(N/N=C2/CCCCC2=O)cc1,–,1.26 µM (active)
COC(=O)c1sc(NC(=S)NC(=O)c2ccc(C)cc2)nc1C,17.2%,–
COc1ccc(C(O)C(O)(C(=O)OC(C)C)c2ccc(C)cc2)cc1 (configuration not stated),6.51%,–
O=C(c1cc(-c2ccc(O)cc2)on1)N1CCCc2ccccc21,9.42%,–
O=C(Cn1c(-c2cscn2)nc2ccccc21)Nc1ccc(Cl)cc1,-23.1%,–
COc1ccc(-c2cc(C)nc3nc(N)nn23)cc1,-2.16%,–
O=C(COC(=O)Cc1ccc(Cl)cc1Cl)NCc1ccco1,0.36%,–
Cc1ccc(OCC(=O)OC(C)CN(C)Cc2ccccc2)cc1 (configuration not stated),1.64%,–
COc1cccc(C(O)c2nc(-c3ccc(C)c(C)c3)cs2)c1 (configuration not stated),-23.1%,–

Structure (SMILES),"activity, negative = less viability",Potency
O=[N+]([O-])c1ccc(Oc2ccc(F)cc2Br)c2ccncc12,–,16.4 µM (active)
O=C1/C(=C/c2cccs2)CCc2ccccc21,2.39%,–
O=C(Nc1ccccc1F)c1ccc(S(=O)(=O)N2CCCCCC2)cc1,-4.83% [at 9.24 µM],–
O=C1NC[C@H](CCCCN2C[C@H](Cc3ccc(O)cc3)N(CC3CCCCC3)C(=O)C2=O)N(CCc2ccccc2)C1=O,14.5%,–
NC(Cc1ccc(F)cc1)c1csc(Nc2nncc3ccccc23)n1 (configuration not stated),–,23.1 µM (active)
Cc1ccc(C)c(NC(=O)c2ccc3nccnc3c2)c1,-1.09%,–
CCn1cc(CN2CCC(C(=O)Nc3cccc(-c4cccc(Cl)c4)c3)CC2)c(C)n1,–,20.6 µM (active)
COc1ccccc1NC(=O)COC(=O)COc1ccccc1F,1.92%,–
Cc1ccc(-c2nn(-c3ccccc3)cc2C(=O)NCCCN2CCCC2=O)cc1,-5.81%,–
COc1ccc(/C=C2\CCc3ccccc3C2=O)c(OC)c1OC,2.07%,–
Cc1ccc(-c2nc3ccc(Cl)cn3c2Cc2ccccc2)cc1,14.8%,–
Nc1ncnc2c1ncn2[C@@H]1O[C@H](CNC(=O)[C@H](N)Cc2cccnc2)[C@@H](O)[C@H]1O,19.8%,–
CCN(CC)CCCSc1nc2ccccc2s1,-5.21%,–
O=C(Nc1ccccc1)c1ccccc1OCc1ccccc1,14.1%,–
CC1(C(=O)Nc2ccc3c(c2)OCCO3)CCN1C(=O)Cc1cc(F)ccc1F (configuration not stated),13.2%,–
Nc1c(C(=O)NCc2ccccc2)nnn1Cc1cccc(Cl)c1,–,13 µM (active)
COc1cccc(C(=O)Nc2ccc3nc4n(c(=O)c3c2)CCCCC4)c1,0.489%,–
COC(=O)N(NC(=O)C(O)(C(C)C)C(C)C)c1ccccc1,18.4%,–
COc1ccc2[nH]c(=O)c(CN(Cc3nnnn3CCc3ccccc3)CC3CCCO3)cc2c1 (configuration not stated),-12%,–
Cc1cn([C@H]2C[C@H](O)[C@@H](/C=C/C(=O)NCCCc3ccccc3)O2)c(=O)[nH]c1=O,-2.92%,–
Cc1cc2c3ccccc3[nH]c(=O)n2n1,15.6%,–
CSc1ccccc1NC(=O)COC(=O)CCCOc1ccc(C)cc1,3.43%,–
